Bioassay records deposited in PubChem by National Center for Advancing Translational Sciences (NCATS).
This is a sample that favours compounds with a hit; in the whole collection about 19% have one here.
TDP1 cell noCPT = qHTS for Inhibitors of human tyrosyl-DNA phosphodiesterase 1 (TDP1): qHTS in cells in absence of CPT; 420,000 tested, 15% active; DT40 Tdp1-/- hTDP1 cells, no CPT, ATP luminescence, 48 h; Potency, µM (highest dose often 46.2 µM), without a hit: top-dose activity change, negative = growth inhibition, usual class: inhibitors; AID 686978, 2013; note: nearly all actives have a fitted effect of over 55% in size
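Stably hTDP1-transfected Tdp1-null chicken DT40 cells were treated with library compounds minus camptothecin and grown for at least 48 hr at 37 °C, after which cellular ATP was quantified by luminescence.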
KB-3-1 tox = kills parental KB-3-1 adenocarcinoma cells | Potency, µM (series often up to 46.1 µM), actives largely listed as cytotoxic | KB-3-1 viability, CellTiter-Glo ATP luminescence, 72 h | 400,000 tested, 1.4% active; note: nearly all actives have a fitted effect of over 60% in size
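72 h, 37 °C compound treatment of KB-3-1 parental cells; CellTiter-Glo added, 10 min, luminescence read. Data corrected against DMSO-only plates and normalized before curve fitting.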
TDP1 cell CPT = growth inhibition of DT40 Tdp1-/-;hTDP1 cells with camptothecin (screen for TDP1 inhibitors); chicken DT40 Tdp1-/-;hTDP1 cells + 20 nM CPT, ATP luminescence, 48 h; Potency, µM (doses to about 46.2 µM), inactives show at the highest dose activity change, negative = growth inhibition, hits mostly inhibitors; 420,000 tested, 12% active; AID 686979; note: nearly all actives have a fitted effect of over 55% in size
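Cell growth measured by CellTiter-Glo luminescence after a minimum 48 h, 37 C compound exposure with 20 nM CPT in Tdp1-knockout DT40 cells stably expressing hTDP1, seeded 400/well; qHTS titration format.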
KB-V1 MDR tox = kills drug-selected multidrug resistant KB-V1 cells. AID 1347076. KB-V1 MDR cells viability, CellTiter-Glo, 72 h. 400,000 tested, 3.4% active. Potency, µM (top dose mostly 46.1 µM), most hits filed as cytotoxic; note: nearly all actives have a fitted effect of over 60% in size
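qHTS viability screen in drug-selected KB-V1 MDR cells: 72 h compound treatment at 37 degrees C, ATP luminescence end point.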
HT1080 IDH1KD tx = toxicity to HT-1080 IDH1 knockdown cells (counter line). Potency, µM (top dose mostly 46.1 µM), inactives show at the highest dose activity, negative = toxicity, usual class: cytotoxic. AID 686971. HT-1080 IDH1 knockdown viability, ATP luminescence, 48 h. 360,000 tested, 2% active;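 note: 0% = DMSO wells and -100% = cell-free medium wells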
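Viability of IDH1-knockdown HT-1080 fibrosarcoma cells was assessed by CellTiter-Glo after 48 h at 37 °C with titrated compound; concentration-effect curves were classified by fit quality and response size.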
HT1080NT lethal = kills 2HG-producing HT-1080-NT fibrosarcoma cells; HT-1080-NT fibrosarcoma viability, CellTiter-Glo ATP luminescence, 48 h; Potency, µM (titrated, usually from 46.1 µM), without a hit: top-dose activity, negative = less viability, actives largely listed as cytotoxic; 360,000 tested, 1.6% active;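 note: NT is the 2HG producing partner of a matched IDH1 knockdown line; 0% = DMSO-treated cells and -100% = media-only wells without cells; nearly all actives have a fitted effect of over 55% in size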
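Fibrosarcoma NT cells, 750 per well in 5% FBS RPMI, were exposed to compound for 48 hours. Viability: CellTiter-Glo luminescence.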
* hit, by the source's call. Calls come from the whole dose curve; as a rule, active = well fitted curve in the direction sought with a large enough effect; inconclusive = small, poorly fitted or top-dose-only effect, or another doubt; inactive = no such curve, though single readings can be large; an effect the other way counts as inactive or inconclusive. Unless noted, % is set by controls: 0 for no effect and ±100 for the full control effect; potency is the fitted concentration of half-maximal effect.

What do the screens show for `Cc1ccc(C2(C)NC(=O)N(CC(=O)N3CCN(S(=O)(=O)c4cccs4)CC3)C2=O)cc1` (centres undefined)?
TDP1 cell noCPT: -26%; KB-3-1 tox: inactive; TDP1 cell CPT: -16%; KB-V1 MDR tox: inactive; HT1080 IDH1KD tx: 8%; HT1080NT lethal: 1%

How did COc1ccc(CCN(C)C(=O)c2c(C)noc2C)cc1OC do in these assays?
TDP1 cell noCPT: 12%; KB-3-1 tox: inactive; TDP1 cell CPT: -14%; KB-V1 MDR tox: inactive; HT1080 IDH1KD tx: -4%; HT1080NT lethal: 4%

How did CN(Cc1ccc(Cl)cc1)C(=O)COC(=O)c1ccc(-c2ccc(O)cc2)cc1 do in these assays?
TDP1 cell noCPT: 7%; KB-3-1 tox: inactive; TDP1 cell CPT: inconclusive; KB-V1 MDR tox: inactive; HT1080 IDH1KD tx: inconclusive; HT1080NT lethal: -24%

How did NC(=S)NNC(=O)Nc1ccc(Cl)c(Cl)c1 do in these assays?
TDP1 cell noCPT: -26%; KB-3-1 tox: inactive; TDP1 cell CPT: inconclusive; KB-V1 MDR tox: inactive; HT1080 IDH1KD tx: -3%; HT1080NT lethal: -1%

Results for OCCC1CN(Cc2nc(-c3ccccc3)cs2)CCN1CCc1ccccc1 (centres undefined) ?
TDP1 cell noCPT: 21µM*; KB-3-1 tox: inconclusive; TDP1 cell CPT: inconclusive; KB-V1 MDR tox: inactive; HT1080 IDH1KD tx: -1%; HT1080NT lethal: -13%

What do the screens show for `CCc1ccc(N=Nc2ccc(O)c3[nH]cnc23)cc1`?
TDP1 cell noCPT: 23µM*; KB-3-1 tox: inactive; TDP1 cell CPT: inconclusive; KB-V1 MDR tox: inactive; HT1080 IDH1KD tx: inconclusive; HT1080NT lethal: inconclusive

Results for COc1cc(OC)cc(C(=O)NC(=S)NNC(=O)Cc2cccs2)c1 ?
TDP1 cell noCPT: inconclusive; KB-3-1 tox: inconclusive; TDP1 cell CPT: inconclusive; KB-V1 MDR tox: inactive; HT1080 IDH1KD tx: -13%; HT1080NT lethal: -7%

What do the screens show for `CCCOc1ccc(C(=O)N(Cc2cccs2)C2CCS(=O)(=O)C2)cc1` (centres undefined)?
TDP1 cell noCPT: inconclusive; KB-3-1 tox: inactive; TDP1 cell CPT: inconclusive; KB-V1 MDR tox: inconclusive; HT1080 IDH1KD tx: 7%; HT1080NT lethal: -4%

How did CNc1cc(-c2cccc(OC)c2F)nc2ccnn12 do in these assays?
TDP1 cell noCPT: inconclusive; KB-3-1 tox: inactive; TDP1 cell CPT: inconclusive; KB-V1 MDR tox: inconclusive; HT1080 IDH1KD tx: -26%; HT1080NT lethal: -28%

How did COc1ccc(-c2cc3nc(-c4ccccc4)cc(N4CCN(C(=O)c5ccsc5)CC4)n3n2)cc1 do in these assays?
TDP1 cell noCPT: 5.2µM*; KB-3-1 tox: inactive; TDP1 cell CPT: 7.3µM*; KB-V1 MDR tox: inactive; HT1080 IDH1KD tx: -1%; HT1080NT lethal: 0%

Results for CCn1cc(CNC(=O)c2c(-c3c(Cl)cccc3Cl)noc2C)c(C)n1 ?
TDP1 cell noCPT: -21%; KB-3-1 tox: inactive; TDP1 cell CPT: -17%; KB-V1 MDR tox: inactive; HT1080 IDH1KD tx: -2%; HT1080NT lethal: -2%

How did CC(C)NC(=O)NC(=O)COC(=O)c1c2c(nc3ccccc13)CCC2 do in these assays?
TDP1 cell noCPT: 13µM*; KB-3-1 tox: inactive; TDP1 cell CPT: 9.2µM*; KB-V1 MDR tox: 21µM*; HT1080 IDH1KD tx: 26µM*; HT1080NT lethal: inconclusive

What do the screens show for `Cc1ccc(S(=O)(=O)n2nc(-c3ccccc3)nc2NCc2ccc(Cl)cc2)cc1`?
TDP1 cell noCPT: inconclusive; KB-3-1 tox: inactive; TDP1 cell CPT: inconclusive; KB-V1 MDR tox: inconclusive

What do the screens show for `Cc1onc(C(=O)NC2CCCCC2)c1[N+](=O)[O-]`?
TDP1 cell noCPT: inconclusive; KB-3-1 tox: inactive; TDP1 cell CPT: inconclusive; KB-V1 MDR tox: inactive; HT1080 IDH1KD tx: -5%; HT1080NT lethal: 11%

What do the screens show for `O=C(NCCN1CCCCC1)Nc1ccccc1Cl`?
TDP1 cell noCPT: 12%; KB-3-1 tox: inactive; TDP1 cell CPT: -3%; KB-V1 MDR tox: inactive; HT1080 IDH1KD tx: 1%; HT1080NT lethal: -1%

Results for CC[C@]12c3[nH]c4ccccc4c3CCN1C(=O)C(CC(=O)NC/C=C(\C)CCC=C(C)C)C[C@@H]2C(=O)N1CCN(C(=O)C2CC2)CC1 (some centres undefined) ?
TDP1 cell noCPT: 15µM*; KB-3-1 tox: inactive; TDP1 cell CPT: 21µM*; KB-V1 MDR tox: inactive; HT1080 IDH1KD tx: -24%; HT1080NT lethal: -3%

Results for O=C(NN1CCOCC1)c1cc(-c2ccc(Cl)c(Cl)c2)nc2ccccc12 ?
TDP1 cell noCPT: 1.3µM*; KB-3-1 tox: inactive; TDP1 cell CPT: inconclusive; KB-V1 MDR tox: inactive; HT1080 IDH1KD tx: 1%; HT1080NT lethal: -2%

How did CNC[C@H](NC[C@@H](NCCCc1ccccc1)c1ccccc1)[C@H](C)O do in these assays?
TDP1 cell noCPT: inconclusive; KB-3-1 tox: inactive; TDP1 cell CPT: inconclusive; KB-V1 MDR tox: inactive; HT1080 IDH1KD tx: -8%; HT1080NT lethal: -11%

What do the screens show for `CCOc1ccc(NC(c2ccccc2)P(=O)(OC)OC)cc1` (centres undefined)?
TDP1 cell noCPT: -42%; KB-3-1 tox: inactive; TDP1 cell CPT: inconclusive; KB-V1 MDR tox: inactive; HT1080 IDH1KD tx: -1%; HT1080NT lethal: 0%

How did N#C/C(=C\C1=C(N2CCOCC2)C(=C/c2cccc([N+](=O)[O-])c2)/CC1)C(=O)Nc1ccccc1F do in these assays?
TDP1 cell noCPT: 10µM*; KB-3-1 tox: inactive; TDP1 cell CPT: 9.2µM*; KB-V1 MDR tox: inactive; HT1080 IDH1KD tx: 5%; HT1080NT lethal: 9%

Results for O=C(Cn1cnc2ccccc21)Nc1ccc2c(c1)OCCCO2 ?
TDP1 cell noCPT: 2.3µM*; KB-3-1 tox: inconclusive; TDP1 cell CPT: 8.2µM*; KB-V1 MDR tox: inconclusive; HT1080 IDH1KD tx: -12%; HT1080NT lethal: -15%

Results for O=C(Cn1c(=O)n(-c2ccccc2Cl)c(=O)c2sc3ccccc3c21)NC1CCCCC1 ?
TDP1 cell noCPT: inconclusive; KB-3-1 tox: inactive; TDP1 cell CPT: -19%; KB-V1 MDR tox: inactive

What do the screens show for `COc1ccc(NC(=O)CSc2nc(N)c3cc4c(nc3n2)CCCC4)cc1`?
TDP1 cell noCPT: 15µM*; KB-3-1 tox: inactive; TDP1 cell CPT: inconclusive; KB-V1 MDR tox: inactive; HT1080 IDH1KD tx: 2%; HT1080NT lethal: -2%

What do the screens show for `CCCCCCN1C[C@@H](O)[C@H](n2cc(-c3ccc(F)cc3)nn2)C[C@@H]1c1ccccc1`?
TDP1 cell noCPT: inconclusive; KB-3-1 tox: inactive; TDP1 cell CPT: -29%; KB-V1 MDR tox: inconclusive; HT1080 IDH1KD tx: 1%; HT1080NT lethal: -4%
